# In the supplement of paper PMC5407854, “Inhibitor of ppGalNAc-T3-mediated O-glycosylation blocks cancer cell invasiveness and lowers FGF23 levels” (eLife, 2017):
# The full ranking holds about 1,700 compounds; the median of “T2 sensor activation Q score (MG/GFP ratio z-score vs DMSO controls)” is about 0.3, and the highest 2% start at about 1.9. The full list was thinned out, with the highest values kept by preference.
# Test system: ppGalNAc-T2 sensor
# Test: T2 sensor activation Q score (MG/GFP ratio z-score vs DMSO controls) (SD units); higher = more sensor activation (inhibition of ppGalNAc-T2 glycosylation)
# Details: HEK293 sensor cells; 10 µM; 6 h
# Method: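 Cells were treated with compound at 10 uM for 6 h, then MG/GFP ratio was read by flow cytometry (10,000 cells per well, duplicate wells). Q = (R - R_neg)/SD_neg relative to DMSO vehicle controls; the signal rises when the glycosyltransferase is inhibited.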
row,SMILES,T2 sensor activation Q score
1,O=C1CCC2(O)[C@@H]3Cc4ccc(O)c5c4[C@]2(CCN3Cc2ccoc2)C1O5 (stereo not given in full),0.3
2,CC(Cc1ccccc1)NC(N)=O (stereo not given),1.8
3,Cc1c(CCN)ccc2c1[nH]c1ccccc12,0.7
4,CC12CCC3C(CC=C4CC(O)CCC43C)C1C/C(=C\N1CCCC1)C2=O (stereo not given),0.15
5,COc1ccc2c(c1)C13CCN(C)C(C2)C1CCC1(C3)OCCO1 (stereo not given),2
6,C=CCN1CCC23c4c5ccc(O)c4OC2C(=O)CCC3(O)C1C5 (stereo not given),2.2
7,CCC(C)c1cnc(CC(C)C)c(=O)n1O (stereo not given),-0.75
8,CCC(N)Cc1c[nH]c2ccccc12 (stereo not given),1.2
9,CC12CCC3C(CCC4Cc5[nH]c6ccccc6c5CC43C)C1CCC2O (stereo not given),0.65
10,CC(C)CC(NC=O)C(=O)O.COc1cc2c(cc1OC)C13CCN4CC5=CCOC6CC(=O)N2C1C6C5CC43 (stereo not given),1.3
11,Cn1cnc([N+](=O)[O-])c1Sc1n[nH]c(N)n1,1.8
12,OCC1CN1C1CCCCC1 (stereo not given),2.1
13,O=C1/C(=C\c2ccccc2)C2OCC=C3CN4CCC56c7ccccc7N1C5C2C3CC46 (stereo not given),0.15
14,O=C1C[C@@H]2OCC=C3C[N+]4([O-])CC[C@]56c7ccccc7N1[C@H]5[C@H]2[C@H]3C[C@@H]64 (stereo not given in full),1.95
15,CC1CC(C)OP(=O)(OCCC#N)O1 (stereo not given),0.35
16,COc1ccc(CCNC2(C#N)CCCCC2)cc1OC,-0.65
17,O=C1N(c2nncs2)CCN1[N+](=O)[O-],1.2
18,COC[C@H]1OC(=O)c2coc3c2[C@@]1(C)C1=C(C3=O)[C@@H]2CCC(=O)[C@@]2(C)C[C@H]1OC(C)=O,2.1

row,SMILES,T2 sensor activation Q score
1,C=Cc1cc(OC)c2c(c1)c(=O)oc1c2cc(OC)c2c(O)ccc(C3OC(C)C(O)C(C)(O)C3O)c21 (stereo not given),-0.15
2,CN1CCN(c2ccc([N+](=O)[O-])c3no[n+]([O-])c23)CC1,0.1
3,O=P(Oc1ccccc1)(Oc1ccccc1)c1ccccc1,-3.1
4,NN=C1C(Cl)=C(Cl)C(Cl)=C1Cl,-0.35
5,Cc1ncc([N+](=O)[O-])n1CCOC(N)=O,-0.85
6,Cc1c(C(=O)c2ccccc2)c2ccccc2n1C,1.75
7,NCCCNCCSP(=O)(O)O,-0.45
8,CCCC(=O)N(C)C1=Nc2ccc(Cl)cc2C(c2ccccc2)=[N+]([O-])C1,0
9,CN1CCC(c2c[nH]c3ccccc23)C1 (stereo not given),0.5
10,COc1ccc2c(c1O)[C@]13CCN(C)[C@H](C2)[C@@H]1CCC(=O)C3,-0.1
11,Cn1cnc([N+](=O)[O-])c1N=C(N)N,2.2
12,c1cc(C2N3CCCN2CC3)ccn1 (stereo not given),-0.3
13,O=C1N[C@H]2[C@H](O)[C@H](O)[C@@H](O)[C@H](O)[C@@H]2c2cc3c(c(O)c21)OCO3,2.6
14,CC12CCC3c4ccc(OC(=O)N(CCCl)CCCl)cc4CCC3C1CCC2O (stereo not given),-0.35
15,Cc1ccccc1-n1c(C=Cc2ccccn2)nc2ccccc2c1=O,-1
16,COc1cc2c(cc1O)C[C@H]1c3c(cc(O)c(OC)c3-2)CCN1C,0.75
17,CN1CCN(c2nc(N)c(Br)c(Cl)n2)CC1,0.8
